Results taken from the OligoGym collection.

Molecular target: DAGLA
Experiment: pooled miR-30 sensor sort-seq; sequence = guide strand
Details: shRNA

Going from TTGGCAGTGAGGTCGTTGCAGG to TCTTCTTGATGTACTCAGCTGA, the sensor-assay potency score (higher = more potent) rises from -1.13 to 0.266.

Compared with TATATTTATAGAATAAGCTATA, TTGAGGGTCGGATACTGTGGGC is lower in sensor-assay potency score (higher = more potent): -0.774 for the first, -1.18 for the second.

Going from TTCATCTGAGAGTCTGTCTTGT to TTTCATCTGAGAGTCTGTCTTG, the sensor-assay potency score (higher = more potent) falls from 0.509 to 0.187.

Going from TATAGTTAGGTCGCTGGGGTGG to TAAACATGTACAGCACTGCAGG, the sensor-assay potency score (higher = more potent) falls from -0.742 to -1.11.

First: TTAGGAACGGTGCACACTCATG
Second: TAGAGGTCTTGGAAGGAGCTGC
The sensor-assay potency score (higher = more potent) of the first is lower: -1.56 for the first, 0.223 for the second.

Going from TAGTTCTCCAGCACCTTGTTGA to TAGCGGAGCATCTCTTGTGAAT, the sensor-assay potency score (higher = more potent) falls from -0.467 to -1.2.

Molecular target: DAZ2
Experiment: as above
Details: shRNA

Compared with TCGTGATTATCTTCACTTCTTT, TGGATAAGCAGAATAAGCCTGA is higher in sensor-assay potency score (higher = more potent): -0.86 for the first, -0.294 for the second.

TATACAGGCAACTGATATCCAG showed a sensor-assay potency score (higher = more potent) of -0.956.

Molecular target: DCAF4L2
Experiment: as above
Details: shRNA

First: TACCTATGAACAGCGACGCTGG
Second: TCTGACTGTCTTTTTCTGCTTG
The sensor-assay potency score (higher = more potent) of the first is lower: -0.732 for the first, 0.906 for the second.

Going from TAGCTGGTTCTTTCGTAGCATG to TTTTCTTTTGTCAACTGCCCAT, the sensor-assay potency score (higher = more potent) rises from -1.53 to -0.395.

Going from TTAACTGAAACAACTTTACAGA to TTTGCAGAGAAGTCACTGCTGA, the sensor-assay potency score (higher = more potent) rises from -0.678 to 0.521.

Compared with TTCTTCGTTCACATGCACGGGT, TACTGTGTTACACATTTAGTGG is lower in sensor-assay potency score (higher = more potent): 0.233 for the first, -1.02 for the second.

First: TGTATCTTCTCTATTGACCTAT
Second: TTATCTTTGACACTGAGCCCTT
The sensor-assay potency score (higher = more potent) of the first is higher: 0.0322 for the first, -0.414 for the second.

First: TTGGAGTATCTGCAAGTCCCAC
Second: TAAACATCTCACAAACTGCTGC
The sensor-assay potency score (higher = more potent) of the first is lower: -0.914 for the first, -0.0348 for the second.

Molecular target: DCHS2
Experiment: as above
Details: shRNA

Going from TGGATTATCATTGACATCCAGC to TTCATAGTCAAACTGTCGCCGC, the sensor-assay potency score (higher = more potent) rises from -1.15 to -0.481.

Going from TGTACCTTGATTACAGTCGTAT to TTATAGTAAAGCACTCATCAGT, the sensor-assay potency score (higher = more potent) rises from -0.366 to -0.223.

Compared with ATACTTATTAAACTCAACCATT, TAATCTAGAATCGCTTTTGTTG is higher in sensor-assay potency score (higher = more potent): -1.29 for the first, -0.749 for the second.

Compared with TTTTCTGGAACAATACAGCTGA, TAGAATAGGTCAATTCTCCATA is lower in sensor-assay potency score (higher = more potent): 0.21 for the first, -0.353 for the second.

First: TTGAGAACATAAACTGAGGTGC
Second: TAGAAAGAAACAAGTCTCCGGT
The sensor-assay potency score (higher = more potent) of the first is lower: 0.162 for the first, 0.782 for the second.

Compared with TATATCAGTCACCTGTACCTTG, TGAATTATCATTCTCATCCTGT is higher in sensor-assay potency score (higher = more potent): 0.322 for the first, 0.421 for the second.
